This is a sample that favours compounds with a hit; in the whole collection about 3.8% have one here.
PLK1 PBD block = blocks phosphopeptide binding to human PLK1 polo-box domain | actives 2.8% (n = 360,000) | Potency, µM, for the others: max response, negative = inhibition, hits mostly inhibitors | P53350 | Plk1 PBD binding of FITC phosphopeptide, fluorescence polarization; also: potency is read from the fitted curve at half-maximal effect; series mostly up to about 57 µM; % is scaled to controls: 0 for no effect and ±100 for the full control effect; nearly all actives have a fitted effect of over 65% in size
MBNL1 CUG block = blocks human MBNL1 binding to CUG repeat RNA; Potency, µM (highest dose often 57.5 µM), for inactives: at the highest dose activity change, negative = inhibition, most hits filed as inhibitors; AID 2675; Q9NR56; actives 0.036% (n = 280,000); TR-FRET MBNL1-His/biotin-(CUG)12 binding, 665/545 ratio; active = well fitted inhibition curve with a large enough effect in the signal ratio, with a control signal flat, not every such curve was filed as active; inconclusive = small, poorly fitted or top-dose-only effect, or effect the other way, or a change in a side signal; inactive = no such curve, though single readings can be large or run the other way; the % refers to the signal ratio; also: potency is read from the fitted curve at half-maximal effect; % is scaled to controls: 0 for no effect and ±100 for the full control effect
Target sequence (Q9NR56 whole entry, looked up): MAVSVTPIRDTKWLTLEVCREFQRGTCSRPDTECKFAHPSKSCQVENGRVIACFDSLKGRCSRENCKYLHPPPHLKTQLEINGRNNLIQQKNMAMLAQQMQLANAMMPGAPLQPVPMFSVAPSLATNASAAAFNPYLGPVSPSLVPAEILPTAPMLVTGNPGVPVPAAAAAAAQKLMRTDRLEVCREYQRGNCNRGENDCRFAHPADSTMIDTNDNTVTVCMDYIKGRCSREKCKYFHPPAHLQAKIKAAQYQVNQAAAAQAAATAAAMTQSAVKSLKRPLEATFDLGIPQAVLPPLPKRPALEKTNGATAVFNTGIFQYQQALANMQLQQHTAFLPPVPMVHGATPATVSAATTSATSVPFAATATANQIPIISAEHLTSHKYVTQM
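TR-FRET readout: Ex 340 nm, 665/545 nm emission ratio, normalized to buffer-only (basal) and MBNL1-(CUG)12 controls. Complex of MBNL1-His with Biotin-(CUG)12, compounds 92 nM–58 uM, incubated 60 min at room temperature.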
CBFb RUNX1 block = inhibitors of human CBF-beta and RUNX1 interaction; Q01196+Q13951; AlphaScreen CBFb-His/RUNX1-biotin binding, biochemical; Potency, µM (doses to about 59.8 µM), inactives show at the top dose activity, negative = inhibition, hits mostly inhibitors; 230,000 tested, under 10 active; also: % of control where 0% means no effect
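Inhibition was taken as any reduction in AlphaScreen signal from the CBF-beta–RUNX1 pair (His and biotin tags, 30 nM each), measured after compound (15 min) and bead (90 min) incubations at room temperature.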
KCNH2 3.1 block = blocks the human KCNH2 3.1 channel isoform; actives 0.95% (n = 340,000); activity change, % (tested at about 1.8 µM); AID 720553; U2OS KCNH2 3.1, thallium flux FluxOr; hits give low values;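 active = maximum activity change below -70%; inconclusive = maximum activity change from -70% to -50%; inactive = maximum activity change above -50%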;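 also: thallium influx rate constant from kinetic fluorescence after stimulation buffer; % is scaled to controls: 0 for no effect and ±100 for the full control effect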
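FluxOr-based Tl+ influx in U2OS cells transduced with KCNH2 3.1 virus; rate constants normalized to DMSO controls.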
VDR inhibitor = inhibitors of human vitamin D receptor; P11473; VDR-SRC2-3 peptide fluorescence polarization, 2 h; Potency, µM, inactives show max response, negative = inhibition, hits mostly inhibitors; actives 0.93% (n = 400,000); AID 504847; also: potency is read from the fitted curve at half-maximal effect; % is scaled to controls: 0 for no effect and ±100 for the full control effect
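Two reagent solutions held at 4 deg C in the dark were dispensed, compounds pinned at 23 nl, and the mixture incubated 2 h at room temperature. Read-out: fluorescence polarization of VDR–SRC2-3 peptide binding.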
hERG WT inh = inhibitors of human wildtype KCNH2 potassium channel | U2OS, BacMam KCNH2, thallium flux FluxOr; hits give low values | AID 720551 | actives 0.37% (n = 340,000) | activity change, % at 1.84 µM | Q12809;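 active = maximum activity change below -70%; inconclusive = maximum activity change between -70% and -50%; inactive = maximum activity change above -50%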; also: % is scaled to controls: 0 for no effect and ±100 for the full control effect
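U2OS cells transduced with wild-type KCNH2 virus are loaded with FluxOr dye for 45 min, and thallium flux is measured in kinetic reads before and after stimulation buffer. Rate constants are normalized to DMSO controls.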
TbPYK inh = confirmation of Trypanosoma brucei pyruvate kinase inhibitors. shares compounds with PLK1 PBD block. recombinant TbPYK, Kinase-Glo ATP luminescence. Potency, µM (highest dose often 76.9 µM), inactives show at the highest dose activity change, negative = inhibition, usual class: inhibitors. actives 67% (n = 890); also: potency is read from the fitted curve at half-maximal effect; % is scaled to controls: 0 for no effect and ±100 for the full control effect; nearly all actives have a fitted effect of over 70% in size
TbPYK orthogonal = inhibits T. brucei pyruvate kinase in orthogonal ADP-Glo assay | shares compounds with PLK1 PBD block | recombinant TbPYK, ADP-Glo luminescence, 60 min | Potency, µM (top dose mostly 76.9 µM), for the others: top-dose activity change, negative = inhibition, usual class: inhibitors | actives 62% (n = 890) | AID 720584; also: potency is read from the fitted curve at half-maximal effect; % is scaled to controls: 0 for no effect and ±100 for the full control effect; nearly all actives have a fitted effect of over 75% in size
An asterisk follows results filed as active. Unless noted, calls follow the shape of the dose curve; as a rule, active = well fitted curve in the direction sought with a large enough effect; inconclusive = small, poorly fitted or top-dose-only effect, or another doubt; inactive = no such curve, though single readings can be large; an effect the other way counts as inactive or inconclusive.

`COc1ccc(S(=O)(=O)N(C)CC(=O)N2CCCCCC2)cc1` gave PLK1 PBD block -10%, MBNL1 CUG block -1%, KCNH2 3.1 block 7, VDR inhibitor inconclusive and hERG WT inh -18.
Screening Cn1c(=O)[nH]c(=O)c2c1nc(SCCN1CCCCC1)n2CCCc1ccccc1 returned PLK1 PBD block 2.4µM*, MBNL1 CUG block -11%, CBFb RUNX1 block 4%, KCNH2 3.1 block -32, VDR inhibitor 35µM*, hERG WT inh -1, TbPYK inh 3.5µM* and TbPYK orthogonal 4.5µM*.
CCC(Sc1ncccc1C(=O)Oc1ccccc1Cl)C(=O)Nc1ccccc1OC (stereo unspecified) was read as VDR inhibitor 9%.
Cc1ccc(O)c(NC2=C(Cl)C(=O)N(Cc3ccccc3)C2=O)c1 was read as PLK1 PBD block 3µM*, MBNL1 CUG block 12%, CBFb RUNX1 block inconclusive, KCNH2 3.1 block -26, VDR inhibitor inconclusive, hERG WT inh -8, TbPYK inh 16µM* and TbPYK orthogonal 20µM*.
`CCOC(=O)/C(C#N)=C\c1cn(C)c2ccccc12` gave PLK1 PBD block -17%, MBNL1 CUG block 86%, CBFb RUNX1 block -12%, KCNH2 3.1 block -4, VDR inhibitor -15% and hERG WT inh -11.
For Cc1ccsc1/C=N/Nc1nc(=O)[nH]nc1C the results were PLK1 PBD block 1%, MBNL1 CUG block inconclusive, CBFb RUNX1 block inconclusive, KCNH2 3.1 block -6, VDR inhibitor -8%, hERG WT inh -2, TbPYK inh 18µM* and TbPYK orthogonal 8%.
Screening CCCCn1c(SCC(=O)Nc2nnc(C)s2)nnc1-c1ccoc1C returned PLK1 PBD block 1%, MBNL1 CUG block -4%, CBFb RUNX1 block 5%, KCNH2 3.1 block -3, VDR inhibitor -6% and hERG WT inh -3.
`CCn1cc(C(=O)OCC(=O)Nc2ccc(C)c(Cl)c2)c(=O)c2ccc(C)nc21` gave VDR inhibitor 0%.
COc1ccc2c(c1)c1c(c(=O)n(-c3ccc(C)cc3)c(=O)n1CC(=O)Nc1cc(C)ccc1C)n2C was read as VDR inhibitor 2%.
For COc1cccc(-n2cc(C(=O)Nc3cccc(C(F)(F)F)c3)c3ccccc3c2=O)c1 the results were VDR inhibitor -8%.
Screening C=CCc1cccc(C=NNC(=O)CN2CCN(Cc3ccccc3)CC2)c1O returned VDR inhibitor -1%.
For CSc1ccc(CCNS(=O)(=O)c2cc(-c3cc(C)no3)ccc2C)cc1 the results were VDR inhibitor 15%.
`O=C(NC1CCCCCC1)C(=S)N1CCCC1` gave PLK1 PBD block -7%, MBNL1 CUG block -2%, CBFb RUNX1 block 8%, KCNH2 3.1 block 7, VDR inhibitor -7% and hERG WT inh 11.
N[C@H](CSC(c1ccccc1)(c1ccccc1)c1ccccc1)C(=O)O was read as CBFb RUNX1 block 0% and VDR inhibitor inconclusive.
Cc1ccc(Cn2c(SCCN3CCCCC3)nc3c2c(=O)[nH]c(=O)n3C)cc1 was read as PLK1 PBD block 7.5µM*, MBNL1 CUG block 7%, CBFb RUNX1 block 1%, KCNH2 3.1 block -95*, VDR inhibitor 89µM*, hERG WT inh -42, TbPYK inh 16µM* and TbPYK orthogonal 11µM*.
COc1ccc(N2C(=O)/C(=C/c3cccs3)NC2=S)cc1 was read as PLK1 PBD block 2.7µM*, MBNL1 CUG block inconclusive, CBFb RUNX1 block 8%, KCNH2 3.1 block 7, VDR inhibitor inconclusive, hERG WT inh -1, TbPYK inh 8.9µM* and TbPYK orthogonal 13µM*.
`COc1ccc(OC)c(C2=NS(=O)(=O)N(C)C(C(=O)Nc3cccc(C(C)=O)c3)=C2)c1` gave PLK1 PBD block 19µM*, MBNL1 CUG block inconclusive, KCNH2 3.1 block 12, VDR inhibitor inconclusive and hERG WT inh 1.
`O=C(CSc1nc(-c2ccc(Cl)cc2)nc2c1Cc1ccccc1O2)N1CCCCC1` gave VDR inhibitor -12%.
For CCN(CC)c1ccc(N)cc1S(=O)(=O)Nc1ccccc1OC the results were PLK1 PBD block 3.4µM*, MBNL1 CUG block -5%, CBFb RUNX1 block -7%, KCNH2 3.1 block -6, VDR inhibitor 40µM*, hERG WT inh 11, TbPYK inh 7.9µM* and TbPYK orthogonal 11µM*.
CCOC(=O)Cc1ccc(NC(=O)N(C(C)C)C2CCN(C(C)=O)CC2)cc1 was read as VDR inhibitor 10%.
For COc1ccccc1C(=O)Oc1ccccc1C(=O)Nc1ccccc1 the results were PLK1 PBD block -5%, MBNL1 CUG block -11%, CBFb RUNX1 block 16%, KCNH2 3.1 block -3, VDR inhibitor -7% and hERG WT inh -10.
`CC1CCc2c(sc(Nc3nc4c(F)cccc4s3)c2C(N)=O)C1` (stereo unspecified) gave PLK1 PBD block -6%, MBNL1 CUG block 4%, CBFb RUNX1 block -1%, KCNH2 3.1 block 8, VDR inhibitor -29%, hERG WT inh -2, TbPYK inh 8.9µM* and TbPYK orthogonal 14µM*.
COc1ccc(NC(=O)CSc2nnc(-c3ccc(F)cc3)o2)cn1 was read as PLK1 PBD block -5%, KCNH2 3.1 block 27, VDR inhibitor -1% and hERG WT inh 14.
`O=C1C=CC(=O)N1CCNc1ncc(C(F)(F)F)cc1Cl` gave PLK1 PBD block 2.7µM*, MBNL1 CUG block -4%, CBFb RUNX1 block 1%, KCNH2 3.1 block 7, VDR inhibitor 22µM*, hERG WT inh inactive, TbPYK inh 1.3µM* and TbPYK orthogonal 4µM*.

Screens: PubChem BioAssay, National Center for Advancing Translational Sciences (NCATS)
